# Data as given in PubChem BioAssay (EPA / NIEHS).
# “And” between values parts separate entries of the source, which are not always exact repeats. Equal values may be shown once. Results filed as inconclusive are left out. The source made the active and inactive calls. The calls were made as follows, unless noted: active = hit-call score of the fitted dose curve at least 0.9, where 1 is the maximum; inconclusive = response in the unintended direction; inactive = score below 0.9.
# Tests used:
# [1] = system: rat CYP3A1, gene 25642; test: NVS_ADME_rCYP3A1: NovaScreen (NVS) CYP450-related Enzyme Activity (ADME) Assay for rat CYP3A1 (AID 2283126)
# Summary of the method: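 Cell-free recombinant CYP assay with fluorescent substrate, read 0.5 h after dosing. Screened at 10 uM in duplicate, hits at up to 20 uM in concentration-response; loss of signal versus acetonitrile baseline.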
# [2] = target: human Caspase 10 (CASP10), CASP10 (gene 843) (UniProt Q92851); test: NVS_ENZ_hCASP10: NovaScreen (NVS) Enzymatic Assay for human Caspase 10 (CASP10) (AID 2283133)
# Summary of the method: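 Recombinant human caspase-10 from E. coli, cell-free fluorogenic substrate assay read 1 h after dosing. Primary duplicate screen at 25 uM; hits (e.g. ≥30% inhibition) run singly in concentration-response up to 50 uM, normalised to DMSO.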
# [3] = target: human CYP2C9, CYP2C9 (gene 1559) (UniProt P11712); test: NVS_ADME_hCYP2C9: NovaScreen (NVS) CYP450-related Enzyme Activity (ADME) Assay for human CYP2C9 (AID 2283108)
# Summary of the method: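 Fluorescence readout of CYP2C9 activity (SF9-expressed human enzyme) at 0.75 h. The primary screen used 10 uM in duplicate, with concentration-response follow-up for actives; acetonitrile was the negative control.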
# [4] = target: rat CYP2D2, Cyp2d26 (gene 25053) (UniProt P10634); test: NVS_ADME_rCYP2D2: NovaScreen (NVS) CYP450-related Enzyme Activity (ADME) Assay for rat CYP2D2 (AID 2283124)
# Summary of the method: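 Recombinant rat CYP2D2 in a cell-free fluorogenic activity assay, fluorescence read 0.75 h after dosing. Primary screen in duplicate at 10 uM; actives re-run singly in concentration-response to 20 uM, relative to acetonitrile.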
# [5] = target: human Acetylcholinesterase (AChE), ACHE (gene 43) (UniProt P22303); test: NVS_ENZ_hAChE: NovaScreen (NVS) Enzymatic Assay for human Acetylcholinesterase (AChE) (AID 2283129)
# Summary of the method: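 Cell-free colorimetric enzyme-activity assay; compounds read 0.33 hour after dosing, loss of signal vs DMSO baseline. Primary screen in duplicate at 25 uM single concentration, with active compounds retested in concentration series.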
# [6] = system: rat CYP2C6, gene 293989; test: NVS_ADME_rCYP2C6: NovaScreen (NVS) CYP450-related Enzyme Activity (ADME) Assay for rat CYP2C6 (AID 2283120)
# Summary of the method: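 Cell-free recombinant rat CYP2C6 with fluorogenic substrate, read by fluorescence 1 h after dosing; acetonitrile as negative control. Primary screen at 10 uM in duplicate, actives then in concentration-response up to 20 uM.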
# [7] = target: rat CYP3A2, Cyp3a2 (gene 266682) (UniProt P05183); test: NVS_ADME_rCYP3A2: NovaScreen (NVS) CYP450-related Enzyme Activity (ADME) Assay for rat CYP3A2 (AID 2283128)
# Summary of the method: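 Cell-free rat CYP3A2 enzyme assay with fluorescent substrate, read 0.5 h after dosing. Primary duplicate screen at 10 uM; actives run in concentration-response up to 20 uM, relative to acetonitrile baseline.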
# [8] = target: rat CYP2A1, Cyp2a1 (gene 24894) (UniProt P11711); test: NVS_ADME_rCYP2A1: NovaScreen (NVS) CYP450-related Enzyme Activity (ADME) Assay for rat CYP2A1 (AID 2283114; active = hit-call score of the fitted dose curve at least 0.9, where 1 is the maximum; inactive = score below 0.9)
# Summary of the method: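 Recombinant rat CYP2A1, cell-free, fluorogenic substrate turnover read by fluorescence intensity 0.75 h after dosing. Primary screen at 10 uM in duplicate; actives rerun as concentration-response up to 20 uM; loss of signal versus acetonitrile control.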
# [9] = target: rat CYP2C12, Cyp2c12 (gene 25011) (UniProt P11510); test: NVS_ADME_rCYP2C12: NovaScreen (NVS) CYP450-related Enzyme Activity (ADME) Assay for rat CYP2C12 (AID 2283119)
# Summary of the method: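 Cell-free recombinant rat CYP2C12 activity read by fluorescence 0.5 h after dosing; loss of signal versus acetonitrile control. Primary screen in duplicate at 10 uM; actives then run in concentration-response format.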
# [10] = target: rat CYP2D1, Cyp2d1 (gene 266684) (UniProt P10633); test: NVS_ADME_rCYP2D1: NovaScreen (NVS) CYP450-related Enzyme Activity (ADME) Assay for rat CYP2D1 (AID 2283122)
# Summary of the method: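 Cell-free fluorescence enzyme-activity assay on extracted rat CYP2D1 protein, read 0.75 h after dosing. Primary screen in duplicate at 10 uM; qualifying chemicals then run in concentration-response to 20 uM max, loss-of-signal versus acetonitrile baseline.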
# [11] = target: human AMP-activated Protein Kinase, alpha 1 (AMPKa1), PRKAA1 (gene 5562) (UniProt Q13131); test: NVS_ENZ_hAMPKa1: NovaScreen (NVS) Enzymatic Assay for human AMP-activated Protein Kinase, alpha 1 (AMPKa1) (AID 2283130)
# Summary of the method: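 Recombinant human AMPKα1 activity was measured cell-free by fluorescent substrate conversion with electrophoretic mobility-shift separation, 1 h after dosing. Duplicate single-point screening was at 25 uM; actives (≥30% inhibition) were retested in concentration-response up to 50 uM.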
# [12] = target: Caspase-1 (Homo sapiens) (UniProt P29466); test: NVS_ENZ_hCASP1: NovaScreen (NVS) Enzymatic Assay for human Caspase 1 (CASP1) (AID 2283132)
# Summary of the method: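 Cell-free enzymatic assay with E. coli-expressed recombinant protein; fluorescence intensity read 1 hour after dosing. Single-concentration duplicate screen at 25 uM, then concentration-response up to 50 uM; activity fitted relative to DMSO, loss of signal meaning inhibition.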
# [13] = target: rat CYP2C11, Cyp2c11 (gene 29277) (UniProt P08683); test: NVS_ADME_rCYP2C11: NovaScreen (NVS) CYP450-related Enzyme Activity (ADME) Assay for rat CYP2C11 (AID 2283118)
# Summary of the method: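 Cell-free recombinant rat enzyme with fluorescent substrate; readout 0.33 h after dosing, loss of signal versus acetonitrile control. Initial duplicate single-point at 10 uM; actives rerun in concentration series.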
# [14] = target: human CYP2D6, CYP2D6 (gene 1565) (UniProt P10635); test: NVS_ADME_hCYP2D6: NovaScreen (NVS) CYP450-related Enzyme Activity (ADME) Assay for human CYP2D6 (AID 2283107)
# Summary of the method: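 Fluorescence intensity read 1 h post-dosing; insect-cell-expressed recombinant protein with fluorogenic substrate, no cells. Activity is scored as signal loss relative to acetonitrile baseline, first at a single 10 uM concentration in duplicate, then as concentration series for confirmed actives.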
# [15] = target: human CYP4F12, CYP4F12 (gene 66002) (UniProt Q9HCS2); test: NVS_ADME_hCYP4F12: NovaScreen (NVS) CYP450-related Enzyme Activity (ADME) Assay for human CYP4F12 (AID 2283111)
# Summary of the method: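 Cell-free fluorescence assay of recombinant human CYP4F12 activity on a specific substrate, read 0.5 h after dosing. Primary screen in duplicate at 10 uM, then concentration series for actives; loss of signal fitted against acetonitrile negative control.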
# [16] = target: Cytochrome P450 3A4 (Homo sapiens) (UniProt P08684); test: NVS_ADME_hCYP3A4: NovaScreen (NVS) CYP450-related Enzyme Activity (ADME) Assay for human CYP3A4 (AID 2283110)
# Summary of the method: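 Compounds were first screened in duplicate at 10 uM against recombinant CYP3A4 produced in insect cells, then actives were run in concentration series. Enzyme activity was measured by fluorescence after 0.33 hour, with acetonitrile as baseline.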
# rat CYP2C12, Cyp2c12 (gene 25011), sequence (P11510 whole entry, looked up): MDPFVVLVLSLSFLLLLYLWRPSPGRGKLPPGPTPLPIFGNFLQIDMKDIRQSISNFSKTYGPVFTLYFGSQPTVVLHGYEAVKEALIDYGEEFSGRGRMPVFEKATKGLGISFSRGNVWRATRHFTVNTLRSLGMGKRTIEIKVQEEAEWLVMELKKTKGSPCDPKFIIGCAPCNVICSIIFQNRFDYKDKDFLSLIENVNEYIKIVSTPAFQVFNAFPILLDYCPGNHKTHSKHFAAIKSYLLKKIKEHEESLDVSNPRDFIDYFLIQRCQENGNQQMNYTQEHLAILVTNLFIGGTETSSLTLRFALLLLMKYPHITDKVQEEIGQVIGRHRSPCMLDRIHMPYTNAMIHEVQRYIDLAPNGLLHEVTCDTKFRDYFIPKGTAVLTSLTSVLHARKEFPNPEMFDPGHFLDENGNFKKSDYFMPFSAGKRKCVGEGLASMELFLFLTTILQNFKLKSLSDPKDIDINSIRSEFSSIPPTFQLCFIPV
# rat CYP2A1, Cyp2a1 (gene 24894), sequence (P11711 whole entry, looked up): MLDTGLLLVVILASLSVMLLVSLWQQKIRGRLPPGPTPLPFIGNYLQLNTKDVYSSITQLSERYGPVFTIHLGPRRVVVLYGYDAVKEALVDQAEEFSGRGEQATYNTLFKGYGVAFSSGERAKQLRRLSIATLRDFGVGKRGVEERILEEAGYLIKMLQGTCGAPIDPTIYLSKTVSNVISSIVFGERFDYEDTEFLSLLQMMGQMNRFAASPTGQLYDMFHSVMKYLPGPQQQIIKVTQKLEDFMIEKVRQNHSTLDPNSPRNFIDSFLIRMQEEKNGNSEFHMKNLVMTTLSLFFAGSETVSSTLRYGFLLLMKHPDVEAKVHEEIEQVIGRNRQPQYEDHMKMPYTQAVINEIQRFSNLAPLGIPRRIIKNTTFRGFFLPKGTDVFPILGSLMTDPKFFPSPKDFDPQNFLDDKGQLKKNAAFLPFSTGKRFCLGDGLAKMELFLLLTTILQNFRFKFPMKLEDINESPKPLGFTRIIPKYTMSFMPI
# rat CYP2D2, Cyp2d26 (gene 25053), sequence (P10634 whole entry, looked up): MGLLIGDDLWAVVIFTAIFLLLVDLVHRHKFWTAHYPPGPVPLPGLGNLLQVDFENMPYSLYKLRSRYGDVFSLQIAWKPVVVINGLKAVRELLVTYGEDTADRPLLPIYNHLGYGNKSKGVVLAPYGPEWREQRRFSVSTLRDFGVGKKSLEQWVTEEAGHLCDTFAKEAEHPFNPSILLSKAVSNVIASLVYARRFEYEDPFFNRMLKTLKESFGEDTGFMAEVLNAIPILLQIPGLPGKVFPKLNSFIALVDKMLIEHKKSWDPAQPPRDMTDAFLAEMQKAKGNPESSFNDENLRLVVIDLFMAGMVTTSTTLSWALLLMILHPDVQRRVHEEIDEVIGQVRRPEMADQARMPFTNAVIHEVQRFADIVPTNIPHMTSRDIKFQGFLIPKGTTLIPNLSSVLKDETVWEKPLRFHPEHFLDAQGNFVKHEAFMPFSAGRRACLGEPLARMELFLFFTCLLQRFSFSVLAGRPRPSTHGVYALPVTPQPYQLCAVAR
# human Acetylcholinesterase (AChE), ACHE (gene 43), sequence (P22303 whole entry, looked up): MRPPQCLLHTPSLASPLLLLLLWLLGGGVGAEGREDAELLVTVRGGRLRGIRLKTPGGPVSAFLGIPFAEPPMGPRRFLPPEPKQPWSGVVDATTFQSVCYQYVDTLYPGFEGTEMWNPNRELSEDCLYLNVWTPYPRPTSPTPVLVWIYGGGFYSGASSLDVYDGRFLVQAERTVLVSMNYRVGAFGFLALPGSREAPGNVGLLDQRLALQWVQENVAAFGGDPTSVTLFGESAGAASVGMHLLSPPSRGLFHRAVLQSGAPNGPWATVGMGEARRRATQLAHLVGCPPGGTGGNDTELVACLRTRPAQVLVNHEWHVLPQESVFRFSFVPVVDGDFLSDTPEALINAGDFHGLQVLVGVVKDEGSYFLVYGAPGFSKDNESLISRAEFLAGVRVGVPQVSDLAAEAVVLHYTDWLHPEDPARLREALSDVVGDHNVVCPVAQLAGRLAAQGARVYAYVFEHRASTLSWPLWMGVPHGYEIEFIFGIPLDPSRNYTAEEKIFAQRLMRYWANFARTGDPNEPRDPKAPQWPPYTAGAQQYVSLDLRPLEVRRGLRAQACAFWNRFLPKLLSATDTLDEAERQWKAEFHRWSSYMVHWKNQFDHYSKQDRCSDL
# Caspase-1 (Homo sapiens), sequence (P29466 whole entry, looked up): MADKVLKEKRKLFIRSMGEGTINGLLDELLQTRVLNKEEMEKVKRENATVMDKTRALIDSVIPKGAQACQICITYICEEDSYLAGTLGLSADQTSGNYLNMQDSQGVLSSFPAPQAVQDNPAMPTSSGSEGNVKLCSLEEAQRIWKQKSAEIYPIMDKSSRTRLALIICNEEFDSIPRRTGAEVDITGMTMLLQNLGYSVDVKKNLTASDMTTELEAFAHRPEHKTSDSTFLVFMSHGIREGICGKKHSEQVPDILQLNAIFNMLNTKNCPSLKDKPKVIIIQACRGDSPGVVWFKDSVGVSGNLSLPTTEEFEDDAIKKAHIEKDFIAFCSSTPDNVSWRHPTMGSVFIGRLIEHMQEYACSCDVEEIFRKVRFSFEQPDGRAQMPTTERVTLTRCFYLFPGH
# rat CYP3A2, Cyp3a2 (gene 266682), sequence (P05183 whole entry, looked up): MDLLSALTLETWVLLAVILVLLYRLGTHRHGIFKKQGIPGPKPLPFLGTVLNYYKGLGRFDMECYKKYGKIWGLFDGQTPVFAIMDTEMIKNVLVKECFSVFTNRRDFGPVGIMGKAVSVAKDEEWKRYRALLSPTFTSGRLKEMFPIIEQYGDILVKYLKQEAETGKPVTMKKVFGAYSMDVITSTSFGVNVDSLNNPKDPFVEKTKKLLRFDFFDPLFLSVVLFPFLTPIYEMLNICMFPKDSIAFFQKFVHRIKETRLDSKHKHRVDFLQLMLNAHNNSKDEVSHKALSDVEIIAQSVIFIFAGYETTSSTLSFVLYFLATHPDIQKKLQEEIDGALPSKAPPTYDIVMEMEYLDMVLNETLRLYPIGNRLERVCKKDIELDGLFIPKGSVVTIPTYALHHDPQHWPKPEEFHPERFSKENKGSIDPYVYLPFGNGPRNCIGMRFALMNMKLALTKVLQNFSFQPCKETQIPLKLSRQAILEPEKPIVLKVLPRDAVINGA
# human CYP2C9, CYP2C9 (gene 1559), sequence (P11712 whole entry, looked up): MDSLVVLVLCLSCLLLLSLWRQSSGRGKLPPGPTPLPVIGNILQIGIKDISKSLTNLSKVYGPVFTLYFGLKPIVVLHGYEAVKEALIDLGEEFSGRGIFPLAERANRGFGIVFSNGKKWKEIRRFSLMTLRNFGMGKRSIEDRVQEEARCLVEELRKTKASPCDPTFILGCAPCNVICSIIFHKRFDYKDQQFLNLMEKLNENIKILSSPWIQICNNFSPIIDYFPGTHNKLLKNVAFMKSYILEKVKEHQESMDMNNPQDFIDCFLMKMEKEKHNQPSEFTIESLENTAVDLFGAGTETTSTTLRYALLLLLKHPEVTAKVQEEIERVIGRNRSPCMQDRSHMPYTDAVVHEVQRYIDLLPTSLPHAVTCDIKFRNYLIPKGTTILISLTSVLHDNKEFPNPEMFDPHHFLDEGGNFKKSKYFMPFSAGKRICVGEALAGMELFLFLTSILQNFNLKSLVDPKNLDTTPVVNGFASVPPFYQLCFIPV
# human Caspase 10 (CASP10), CASP10 (gene 843), sequence (Q92851 whole entry, looked up): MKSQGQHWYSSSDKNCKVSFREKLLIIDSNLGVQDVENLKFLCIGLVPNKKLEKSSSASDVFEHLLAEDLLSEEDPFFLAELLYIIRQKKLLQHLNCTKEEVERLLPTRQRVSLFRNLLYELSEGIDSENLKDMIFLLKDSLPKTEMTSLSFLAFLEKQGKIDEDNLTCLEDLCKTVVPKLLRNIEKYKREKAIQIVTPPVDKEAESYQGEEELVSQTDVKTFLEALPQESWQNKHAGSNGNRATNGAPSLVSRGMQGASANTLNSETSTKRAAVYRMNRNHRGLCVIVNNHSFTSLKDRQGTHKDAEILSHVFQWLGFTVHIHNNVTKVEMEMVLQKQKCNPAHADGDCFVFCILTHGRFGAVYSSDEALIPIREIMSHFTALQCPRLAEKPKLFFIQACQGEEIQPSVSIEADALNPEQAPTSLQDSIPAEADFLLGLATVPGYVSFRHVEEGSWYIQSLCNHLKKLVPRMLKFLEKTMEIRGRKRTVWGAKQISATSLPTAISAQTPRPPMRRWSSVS
# rat CYP2C11, Cyp2c11 (gene 29277), sequence (P08683 whole entry, looked up): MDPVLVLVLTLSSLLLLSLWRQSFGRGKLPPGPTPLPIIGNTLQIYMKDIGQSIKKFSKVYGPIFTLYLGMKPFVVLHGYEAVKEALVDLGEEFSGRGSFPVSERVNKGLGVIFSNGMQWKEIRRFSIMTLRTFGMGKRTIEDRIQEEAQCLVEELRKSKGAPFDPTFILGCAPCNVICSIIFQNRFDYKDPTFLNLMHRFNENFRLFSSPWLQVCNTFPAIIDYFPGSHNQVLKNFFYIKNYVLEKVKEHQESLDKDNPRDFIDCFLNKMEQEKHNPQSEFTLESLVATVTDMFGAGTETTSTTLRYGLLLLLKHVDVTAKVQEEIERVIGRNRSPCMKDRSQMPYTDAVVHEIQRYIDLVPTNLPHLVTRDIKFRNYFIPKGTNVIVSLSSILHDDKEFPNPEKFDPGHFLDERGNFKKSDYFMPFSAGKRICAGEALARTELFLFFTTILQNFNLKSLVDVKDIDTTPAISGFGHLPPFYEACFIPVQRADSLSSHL
compound,measurement,setting,value
O=C(O)c1cc(Oc2ccc(C(F)(F)F)cc2Cl)ccc1[N+](=O)[O-],AC50,[1],5.89 µM (active)
same,outcome,[2],inactive
CC(C)=CC1C(C(=O)OCN2C(=O)C3=C(CCCC3)C2=O)C1(C)C (configuration not stated),AC50,[3],10 µM (active)
same,AC50,[4],10 µM (active)
same,outcome,[1],inactive
CCc1cccc(CC)c1N(COC)C(=O)CCl,outcome,[2],inactive
CNC(=O)ON=C(C)SC,AC50,[5],25 µM (active)
COc1ccc(C(=CC(=O)N2CCOCC2)c2ccc(Cl)cc2)cc1OC,AC50,[6],3.98 µM (active)
same,AC50,[1],3.86 µM (active)
same,AC50,[7],6.54 µM (active)
CSC1=N[C@@](C)(c2ccccc2)C(=O)N1Nc1ccccc1,AC50,[8],7.68 µM (active)
same,AC50,[9],8 µM (active)
same,outcome,[10],inactive
same,AC50,[1],2.77 µM (active)
same,AC50,[7],7.11 µM (active)
CC[C@H](C)[C@H]1O[C@]2(C=C[C@@H]1C)C[C@@H]1C[C@@H](C/C=C(\C)[C@@H](O[C@H]3C[C@H](OC)[C@@H](O[C@H]4C[C@H](OC)[C@@H](NC)[C@H](C)O4)[C@H](C)O3)[C@@H](C)/C=C/C=C3\CO[C@@H]4[C@H](O)C(C)=C[C@@H](C(=O)O1)[C@]34O)O2,AC50,[4],3.96 µM (active)
same,AC50,[1],7.04 µM (active)
same,AC50,[7],8.11 µM (active)
same,AC50,[11],14.6 µM (active)
S=C1NCCN1,outcome,[3],inactive
same,outcome,[9],inactive
same,outcome,[1],inactive
same,outcome,[12],inactive
CCOP(=O)(SC(C)CC)N1CCSC1=O (configuration not stated),AC50,[13],3.88 µM (active)
same,AC50,[6],5.01 µM (active)
same,AC50,[1],6.64 µM (active)
same,AC50,[7],8.56 µM (active)
CN(C)[C@@H]1C(=O)C(C(N)=O)=C(O)[C@@]2(O)C(=O)C3=C(O)c4c(O)cccc4[C@@](C)(O)[C@H]3[C@H](O)[C@@H]12,outcome,[14],inactive
same,AC50,[15],0.0105 µM (active)
same,AC50,[11],2.4 µM (active)
same,AC50,[12],11.6 µM (active)
CC1(C(=O)Nc2ccc(O)c(Cl)c2Cl)CCCCC1,AC50,[3],2.58 µM (active)
same,AC50,[8],1.8 µM (active)
same,AC50,[7],3.42 µM (active)
CCOP(=O)(OCC)Oc1cc(C)nc(C(C)C)n1,outcome,[1],inactive
CCC(=NOC/C=C/Cl)C1=C(O)CC(C2CCOCC2)CC1=O (configuration not stated),outcome,[3],inactive
CCOP(=S)(OCC)OC(Cl)C(Cl)(Cl)Cl (configuration not stated),AC50,[3],10 µM (active)
same,AC50,[5],8.21 µM (active)
CCOP(=S)(OCC)Oc1cc(C)nc(C(C)C)n1,AC50,[1],6.82 µM (active)
CC(C1CC1)C(O)(Cn1cncn1)c1ccc(Cl)cc1 (configuration not stated),AC50,[3],54.7 nM (active) and 47.4 nM (active)
same,AC50,[16],4.56 µM (active)
same,AC50,[8],4.58 µM (active)
same,AC50,[13],1.69 µM (active)
same,AC50,[9],3.71 µM (active)
same,AC50,[4],3.14 µM (active) and 4.54 µM (active)
same,AC50,[1],0.384 µM (active)
same,AC50,[7],0.771 µM (active)
COP(=O)(OC)SCn1c(=O)oc2cc(Cl)cnc21,AC50,[1],9.11 µM (active)
same,AC50,[7],6.18 µM (active)
same,AC50,[5],6.65 µM (active)
CNC(=O)ON=C(SC)C(=O)N(C)C,AC50,[5],12 µM (active)
CC(C)[C@H](C(=O)O[C@H](C#N)c1cccc(Oc2ccccc2)c1)c1ccc(Cl)cc1,outcome,[12],inactive
